Compound activity as filed in PubChem BioAssay.
The sample as a whole holds a higher share of hits than the screen did.
Dicer inh: inhibitors of human Dicer processing of pre-microRNA. AID 1347074. z-score at 25 µM. actives 6% (n = 47,000). Q9UPY3. cat-ELCCA pre-miR-21 Dicer processing, chemiluminescence; stronger effect = higher value; in the data active means z-score above about 3, passing the limit was not always enough;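 further: plate controls were vehicle for no effect and no enzyme for full effect; higher signal means more uncleaved substrate so more Dicer inhibition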
An asterisk follows results filed as active.

SMILES | Dicer inh
Cc1ccc(C2C3=C(Nc4c2c(=O)n(C)c(=O)n4C)c2ccccc2C3=O)cc1 (centres undefined) | 0.93
O=C(NC(=O)c1c(Cl)cccc1Cl)Nc1c(F)cc(F)cc1Br | -0.58
CC1=CC(C)(C)Nc2ccc(OC(=O)COc3ccccc3)cc21 | -3.4
CCSc1nc(-c2ccc(Cl)cc2)[nH]c(=O)n1 | -3.4
Fc1cccc(CSC2=NCN(C3CC3)CN2)c1 | 0.28
c1ccc(C2CC(c3ccco3)n3ncnc3N2)cc1 (centres undefined) | 0.17
COc1ccccc1C1Oc2ccccc2C2CC(c3cccnc3)=NN21 (centres undefined) | 2.4
CCn1cc(CNC(=O)c2cc3n(n2)C(C(F)(F)F)CC(c2ccco2)N3)c(C)n1 (centres undefined) | 1.1
c1ccc(-c2csc3ncnc(N4CCN(Cc5ccc6c(c5)OCO6)CC4)c23)cc1 | 4.7*
N#CC1=C(SCC(=O)Nc2ccc(Cl)cc2)NC(=O)CC1c1cccs1 (centres undefined) | -2.8
Cc1ccc(C2c3c(oc4ccc(C)cc4c3=O)C(=O)N2c2nccs2)cc1 (centres undefined) | 0.13
COc1ccc(CC(=O)NCc2cc(C)oc2C(F)(F)F)cc1OC | 0.59
CC(C)(C)OC(=O)N1CCN(C(=O)/C=C/C(=O)O)CC1 | -0.77
C=CCN1C(=O)C(O)(CC(=O)c2ccccc2OC)c2ccccc21 (centres undefined) | 1.1
CC(C)S(=O)(=O)C/C(N)=N/OCc1cccc(Cl)c1 | -2.8
N/C(CS(=O)(=O)Cc1ccco1)=N\OC(=O)c1ccc(Cl)cc1 | 4.8*
CCc1cccc(CC)c1NC(=S)Nc1ccc(C)cc1 | 9.3
CCOC(=O)c1c(N=Cc2ccccc2Cl)n[nH]c1C | -2.5
CCOC(=O)c1c(C)oc2ccc(OCc3ccc(F)cc3)cc12 | 0.96
CCn1c2ccccc2c2cc(CN3CCC(N4CCCCC4)CC3)ccc21 | -0.94
CCOC(=O)C1=C(C)Nc2ncnn2C1c1ccc(N(CC)CC)cc1 (centres undefined) | 2.1
Cc1ccnc(NC(c2cccc(F)c2)c2ccc3cccnc3c2O)c1 (centres undefined) | 11*
CC(=O)N1N=C(c2ccc(Br)cc2)OC1c1ccc(F)cc1 (centres undefined) | 3.2*
c1ccc(Nc2nc3c(s2)CCCC3)cc1 | 4*
CC(=O)Oc1ccc(C2C(C(=O)OC3CCCC3)=C(C)NC3=C2C(=O)CCC3)cc1 (centres undefined) | 0.4
SMILES | Dicer inh
CCN(CC)CCCNc1ncnc2ccccc12 | -0.08
COc1ccc(S(=O)(=O)N(C(=O)c2ccncc2)c2cc3sc(=O)oc3c3ccccc23)cc1 | -2.7
CCn1nc(C)cc1-c1n[nH]c(=S)o1 | 0.96
COc1cc(CN2CCN(Cc3cccc4ccccc34)CC2)cc(OC)c1 | 3.7*
Cc1oc2cc(O)ccc2c(=O)c1Oc1ccc(Cl)cc1 | 0.45
C=C1SC(=Nc2cccc(OC)c2)N(C(=O)c2c(-c3ccccc3Cl)noc2C)C1(C)C | -1.6
C=CCc1c(O)ccc2c(C)cc(=O)oc12 | 0.42
CCCNC(=O)Nc1n[nH]c(Nc2ccc(Cl)cc2)n1 | 2.4
COc1ccc(C2c3c(oc4ccccc4c3=O)C(=O)N2c2ccccn2)cc1OC (centres undefined) | 1.8
N#C/C(=N\Nc1ccc(Cl)cc1Cl)C(=O)c1ccc(Cl)cc1 | 74
CCOC(=O)c1c(C)n(-c2ccc(OC)cc2)c2ccc(O)cc12 | 4.7*
CCOC(=O)NC(=O)c1cn(C(C)C)c(=O)n(Cc2ccccc2)c1=O | -0.18
Cc1ccccc1-c1nc(C2CCCCC2)no1 | 1.7
O=c1oc2ccc(NS(=O)(=O)c3ccc(F)cc3)cc2s1 | 4.9*
Cc1ccc(/C(O)=C2/C(=O)C(=O)N(CC(C)O)C2c2cccc(O)c2)cc1 (centres undefined) | 6.1
COc1ccc(OCCCC(=O)Nc2nc3ccc(S(C)(=O)=O)cc3s2)cc1 | -2.4
COc1ccc(C2=NN3C(C2)c2cc(Br)ccc2OC3c2cccnc2)cc1 (centres undefined) | 4.2*
COC(=O)c1ccc(Br)cc1 | 0.38
CSc1ccc(-c2ccc(SC)cc2)cc1 | -0.48
CC(C)(C)NC(=S)N/N=C/C=N/NC(=S)NC(C)(C)C | 4.3*
O=C1CSC(=S)N1Cc1ccco1 | -1.1
COc1ccc2c(c1)SC1=NS(=O)(=O)CCN12 | -0.4
Cc1n[nH]c(C)c1CCCCCOc1ccccc1Br | 0.11
COc1ccc2c(c1OC)C(=O)OC2Nc1ccc(S(N)(=O)=O)cc1 (centres undefined) | 0.73
N#CC1=C2N=C(N)c3ccccc3N2C2=C(C(=O)CC(c3ccccc3)C2)C1c1cccnc1 (centres undefined) | 1.5
SMILES | Dicer inh
CCCN(C(=O)CC#N)C(=O)Nc1ccccc1C | 0
COc1ccc(C2Nn3c(nnc3-c3ccccc3)SC2C(=O)NCC2CCCO2)cc1Cl (centres undefined) | 6.6*
Cc1ccc(OCCSc2nc3ccccc3n2CCO)cc1 | -0.89
O=C(Nc1ccccc1)Nc1cc(-c2ccccc2)[nH]n1 | -1.6
O=C(O)CNc1ncnc2ccccc12 | 3.6*
Cc1c(C(=O)N(Cc2ccccc2)C2CCS(=O)(=O)C2)oc2ccccc12 (centres undefined) | 1.1
CNC(=O)n1cc(C)c(-c2ccccc2)n1 | -2.1
Cc1nnc(NC(=O)C2c3ccccc3Oc3ccccc32)s1 | 4.9*
CCOC(=O)c1cnc2c(c(C)nn2C)c1Sc1ccc(C(F)(F)F)cn1 | 0.1
N#CC(C(=Nc1ccccc1)SCc1ccc(Cl)cc1)c1nc2ccccc2[nH]1 (centres undefined) | -0.92
CC(C)(C)NC(=S)N/N=C\c1[nH]ncc1Cl | 5*
CC1CCC2C(=O)N(c3ccc(O)cc3)C(=O)C2C1 (centres undefined) | 1.2
CC(CC(=O)O)CC(=O)Nc1nncs1 (centres undefined) | -2.2
Cc1ccc(F)cc1NCN1C(=O)c2ccccc2C1=O | 0.29
COC(=O)CCS(=O)(=O)c1ccc(Br)cc1 | 2.1
CCOC(=O)C1=C(O)C(=O)N(C2CCCCC2)C1 | -0.9
CC(C)C(=O)NCCNC(=O)c1nonc1N | -0.98
CC(=O)c1nnn(-c2c(Cl)cc(Cl)cc2Cl)c1C | -0.06
Cc1nnc(N2C(=O)C(=O)/C(=C(/O)c3ccccc3)C2c2ccccc2)s1 (centres undefined) | 1.5
CCCC(CCC)C(C(=O)O)C(=O)OCC (centres undefined) | 0.76
Cc1ccc(C2Nc3cc(C)c(C)cc3NC3=C2C(=O)CC(C)(C)C3)o1 (centres undefined) | 6.1
CCN(CC)c1ccc(C2Nc3c(C)cccc3-c3cc(C)nn32)c(O)c1 (centres undefined) | 0.45
CCOc1ccccc1/C=C1N=C(/C=C/c2ccccc2)OC/1=O | 2
CC(C)S(=O)(=O)c1cscc1NC(=O)c1ccccc1Cl | -0.72
